# Activity calls are given as the source filed them. Unless noted, the rule behind the calls is not given here.
# Assays:
# [1] = A549 cell viability effects, profiling panel, calcein-AM fluorescence, 48 h, basal (AID 1162); details: higher = more signal; note: test concentration not given here
# [2] = adipocyte viability effects, profiling panel, cell-based, 3T3-L1 adipocytes, calcein-AM fluorescence, 48 h, basal (AID 1163); details: 3T3-L1 adipocytes viability, higher = more signal; note: test concentration not given here
# [3] = HepG2 cell viability effects, profiling panel, calcein-AM fluorescence, 48 h, basal (AID 1164); details: higher = more signal; note: test concentration not given here
# [4] = MM1S cell viability effects, profiling panel, calcein-AM fluorescence, 48 h, basal (AID 1165); details: higher = more signal;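 note: viability of MM1S multiple myeloma cells under basal unstimulated conditions; test concentration not given here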
# [5] = basal RPMI8226 viability, no added stimulus, profiling panel, cell-based, calcein-AM fluorescence, 48 h, PK04 Diversity Set (AID 1166); details: RPMI8226 myeloma viability, higher = more signal;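 note: cells grown under basal conditions without added stimulus; test concentration not given here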
# [6] = basal HepG2 mitochondrial membrane potential changes, profiling panel, cell-based, JC-1 fluorescence, 24 h, 100 nL compound (AID 1167); details: higher = more signal; note: test concentration not given here
# [7] = basal 3T3-L1 adipocyte mitochondrial potential changes, profiling panel, cell-based, JC-1 fluorescence, 3T3-L1 adipocytes, 24 h, 100 nL compound (AID 1168); details: JC-1 mitochondrial fluorescence, higher = more signal, called active from +8 up or from −8 down; note: test concentration not given here
# [8] = basal RPMI8226 mitochondrial membrane potential changes, profiling panel, cell-based, JC-1 fluorescence, 24 h, 100 nL compound (AID 1169); details: RPMI8226 myeloma, JC-1 mitochondrial potential fluorescence, higher = more signal; note: test concentration not given here
# [9] = basal MM1S mitochondrial membrane potential changes, profiling panel, cell-based, JC-1 fluorescence, 24 h, 100 nL compound (AID 1170); details: higher = more signal; note: test concentration not given here
# [10] = A549 lung cancer cell viability effects, profiling panel, resazurin fluorescence, 24 h, PK04 Diversity Set (AID 1171); details: higher = more signal, called active from +8 up or from −8 down; note: test concentration not given here
# [11] = HepG2 liver cancer cell viability effects, profiling panel, resazurin fluorescence, 24 h, PK04 Diversity Set (AID 1172); details: higher = more signal; note: test concentration not given here
# [12] = basal S. cerevisiae growth modulation, no modifier, primary screen, OD600, strain BY4716, 24 h, basal condition (AID 1173); details: OD600, 24 h, higher = more signal, called active from +8 up or from −8 down
# [13] = MM1S myeloma cell viability, profiling panel, resazurin fluorescence, basal, 24 h, PK04 Diversity Set (AID 1174); details: higher = more signal, called active from +8 up or from −8 down;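 note: MM1S multiple myeloma cell line; test concentration not given here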
# [14] = target: Dihydroorotate dehydrogenase (quinone), mitochondrial (Plasmodium falciparum (isolate 3D7)) (UniProt Q08210); test: PfDHODH enzyme inhibitors, primary screen, biochemical, C-terminal His tag, absorbance 600 nm (AID 1175); details: DCIP absorbance 600 nm, higher = more signal, called active from +8 up or from −8 down;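 note: recombinant parasite enzyme with a five histidine tag at its C terminus; test concentration not given here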
# Chain of Dihydroorotate dehydrogenase (quinone), mitochondrial (Plasmodium falciparum (isolate 3D7)) (Q08210 whole entry, looked up): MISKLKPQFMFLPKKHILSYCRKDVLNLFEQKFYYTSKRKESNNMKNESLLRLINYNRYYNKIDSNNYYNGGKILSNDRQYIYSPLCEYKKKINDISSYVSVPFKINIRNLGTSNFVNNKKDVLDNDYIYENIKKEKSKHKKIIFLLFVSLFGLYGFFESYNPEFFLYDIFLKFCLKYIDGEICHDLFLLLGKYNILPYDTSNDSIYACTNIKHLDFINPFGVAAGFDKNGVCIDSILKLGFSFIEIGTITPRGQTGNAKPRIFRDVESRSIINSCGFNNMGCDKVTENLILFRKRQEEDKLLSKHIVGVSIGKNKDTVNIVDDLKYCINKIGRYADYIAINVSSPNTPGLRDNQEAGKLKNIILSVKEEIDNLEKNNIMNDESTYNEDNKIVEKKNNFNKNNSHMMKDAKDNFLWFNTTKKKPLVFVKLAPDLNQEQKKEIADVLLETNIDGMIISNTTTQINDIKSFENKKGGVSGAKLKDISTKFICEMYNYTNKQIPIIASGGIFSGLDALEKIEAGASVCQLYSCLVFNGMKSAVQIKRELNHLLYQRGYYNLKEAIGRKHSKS
# [15] = P. aeruginosa biofilm formation inhibitors, primary screen, strain PAO1, LB-PBS medium, absorbance 600 nm (AID 1176); note: test concentration not given here; details: P. aeruginosa PAO1 growth/biofilm, A600, 12 h; higher = more signal
# [16] = S. cerevisiae RM11-1a growth modifiers, primary screen, strain RM11-1a, OD600, basal, 24 h (AID 1177); details: OD600, 24 h, higher = more signal, called active from +8 up or from −8 down;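 note: cultures grown under basal conditions with no added stressor; test concentration not given here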
# [17] = E. coli acrAB mutant growth effects, primary screen, E. coli filamentation inducers, strain DRC39, OD650, 24 h (AID 1178); details: higher = more signal, called active from +8 up or from −8 down;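 note: growth measured as culture turbidity by optical density at 650 nm; test concentration not given here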
# [18] = E. coli acrAB mutant growth effects, primary screen, E. coli filamentation inducers, strain DRC39, OD650, 48 h (AID 1179);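 note: screen aims at cell division blockers that make cells filament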; details: E. coli DRC39 delta-acrAB growth, higher = more signal, called active from +8 up or from −8 down
# [19] = RPMI8226 myeloma cell viability, profiling panel, resazurin fluorescence, basal, 24 h, PK04 Diversity Set (AID 1180); details: higher = more signal;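 note: RPMI8826 multiple myeloma cell line at 5000 cells per well; test concentration not given here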
# [20] = target: E3 ubiquitin-protein ligase XIAP (Homo sapiens) (UniProt P98170); test: XIAP binders, primary screen, biophysical, small-molecule microarray, fluorescence 635 nm (AID 1181); details: small-molecule microarray binding, higher = more signal;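 note: score merges 667 nm emission and signal to noise over triplicate slides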
# Chain of E3 ubiquitin-protein ligase XIAP (Homo sapiens) (P98170 whole entry, looked up): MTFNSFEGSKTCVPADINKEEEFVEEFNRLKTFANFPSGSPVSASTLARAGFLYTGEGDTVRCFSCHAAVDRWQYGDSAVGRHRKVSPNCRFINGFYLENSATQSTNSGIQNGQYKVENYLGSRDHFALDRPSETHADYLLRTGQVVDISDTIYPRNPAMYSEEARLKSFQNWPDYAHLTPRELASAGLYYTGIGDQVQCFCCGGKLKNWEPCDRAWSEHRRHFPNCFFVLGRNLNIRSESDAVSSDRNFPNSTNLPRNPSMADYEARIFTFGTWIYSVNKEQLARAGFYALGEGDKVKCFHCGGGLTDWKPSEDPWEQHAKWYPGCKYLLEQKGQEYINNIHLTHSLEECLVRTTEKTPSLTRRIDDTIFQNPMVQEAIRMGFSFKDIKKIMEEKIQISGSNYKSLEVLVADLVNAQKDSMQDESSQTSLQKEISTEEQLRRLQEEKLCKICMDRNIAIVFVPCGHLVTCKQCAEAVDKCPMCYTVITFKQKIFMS
SMILES,z-score [1],z-score [2],z-score [3],z-score [4],z-score [5],z-score [6],z-score [7],z-score [8],z-score [9],z-score [10],z-score [11],z-score [12],z-score [13],composite z-score [14],z-score [15],z-score [16],z-score [17],z-score [18],z-score [19],composite z-score [20]
[N-]=[N+]=NCc1ccccc1[C@H]1OC(c2ccc(OCCCO)cc2)=N[C@@]1(Cc1ccccc1)C(N)=O,0.267,0.514,1.63,-0.0987,0.317,1.19,0.593 (inactive),-0.418,-1.01,1.16 (inactive),1.16,-3.32 (inactive),-0.0284 (inactive),-0.174 (inactive),-0.195 (inactive),1.01 (inactive),0.961 (inactive),0.195 (inactive),-0.373,-0.124
O=C(C=C(CC(O)c1cccc(Cl)c1)OCCF)OCCF (stereo not given),0.595,0.642,0.989,0.947,-0.667,0.586,0.869 (inactive),0.0309,-0.273,0.135 (inactive),-0.0453,-1.47 (inactive),0.0592 (inactive),-2.48 (inactive),-0.777 (inactive),-1.33 (inactive),-0.0441 (inactive),1.04 (inactive),0.335,0.237
CC(C)C[C@@H]1NC(=O)[C@@H]2C[C@H](C(=O)NCc3ccc(F)cc3)[C@H](c3ccc(O)cc3)N2C1=O,0.0054,0.305,-1.03,-0.199,-0.214,1.07,0.0421 (inactive),0.182,0.593,0.149 (inactive),-1.5,0.0288 (inactive),0.429 (inactive),-1.36 (inactive),0.891 (inactive),-0.647 (inactive),-0.52 (inactive),-1.2 (inactive),0.734,0.222
CN1C(=O)C2C=CC(C(O)C3CCCCC3)N(N(c3ccccc3)c3ccccc3)C2C1=O (stereo not given),-0.42,-0.88,0.149,0.241,-0.758,-0.954,-1.2 (inactive),-0.361,-0.365,-0.361 (inactive),-0.11,0.495 (inactive),-1.54 (inactive),-0.15 (inactive),0.571 (inactive),0.0139 (inactive),-0.881 (inactive),-0.121 (inactive),-1.54,0.264
C=CCC(OC(C)=O)[C@@H]1[C@@H](N(Cc2ccc(-c3cccc(C(F)(F)F)c3)o2)C(=O)c2cccc3ccccc23)c2cc(OCCCO)ccc2N1C(=O)c1ccc(-c2ccccc2)cc1 (stereo not given in full),0.558,0.865,-0.382,-1.04,-1.23,2.41,-2.44 (inactive),0.00531,0.988,-0.93 (inactive),-1.02,-0.0033 (inactive),-1.1 (inactive),0.821 (inactive),-0.416 (inactive),0.0679 (inactive),0.147 (inactive),-0.241 (inactive),-0.851,-0.031
COC(=O)[C@@]1(Cc2ccc(F)cc2)[C@H]2c3cc(C(=O)N(C)C)n(Cc4ccc(C)c(F)c4F)c3C[C@H]2CN1C(=O)c1ccccc1,0.674,-0.609,1.03,-0.144,0.299,3.29,0.157 (inactive),0.299,-0.605,0.0638 (inactive),0.245,0.534 (inactive),-0.231 (inactive),0.059 (inactive),-0.0298 (inactive),0.671 (inactive),0.171 (inactive),0.265 (inactive),-0.455,-0.102
COc1ccc([Si](C)(C)[C@@H]2[C@@H](CC(=O)N3Cc4ccccc4C[C@H]3CO)O[C@]3(C(=O)N(Cc4cccc(N5CCCCC5=O)c4)c4ccccc43)[C@H]2C)cc1,-0.824,1.85,-1.27,-1.55,-3.36,-0.157,0.472 (inactive),-0.901,-0.398,-2.68 (inactive),-1.16,0.0062 (inactive),-3.09 (inactive),-1.02 (inactive),0.331 (inactive),1.98 (inactive),-0.453 (inactive),-0.878 (inactive),-2.15,-0.148
O=C1N(CCS(=O)(=O)c2ccccc2)c2ccccc2[C@H]2OC(c3ccc(OCCCO)cc3)=N[C@@]12CCS(=O)(=O)c1ccccc1,0.571,0.771,0.504,0.201,-0.0504,-0.38,2.29 (inactive),-0.371,-1.23,0.789 (inactive),0.248,2.94 (inactive),0.685 (inactive),0.761 (inactive),0.591 (inactive),3.96 (inactive),2.37 (inactive),1.04 (inactive),0.488,0.0197
O=c1c2ccc(Br)cc2nc(-c2ccccc2)n1Cc1cccc(O)c1,-0.277,1.02,0.196,-0.115,0.195,-0.0225,-0.525 (inactive),0.385,-0.258,0.0972 (inactive),-0.187,-2.04 (inactive),-1.1 (inactive),0.515 (inactive),0.186 (inactive),0.159 (inactive),0.362 (inactive),0.39 (inactive),-0.0974,-0.151

# Reference: PubChem BioAssay
